About 8,600 (12%) of roughly 69,000 compounds showed an effect of 50% or more. This is one part of a sample in which strong results are shown more often than they occur.

The test relates to Plasmodium berghei. The test is described as follows: Screen against P. berghei liver stage (PbLuc), transformed with Luciferase, at 10uM. It counts as functional, HepG2. The note with it: tested at 10 uM.
Turning to `CO[C@@H]1CCC[C@@H](N(C)C(=O)c2cn3cc(C)ccc3n2)[C@H]1O`, the INHIBITION is recorded as -11.125%.

For the molecule `c1cc(CN2CCC3(CC2)COC(COCC2CC2)C3)ccn1` (stereo not given), the INHIBITION stood at 1.9%.

Take `CSC1(CNC(=O)N(C)Cc2ccc(C)s2)CCOCC1`: the INHIBITION was found to be 57.3%.

Regarding `COc1ccc(CCC2CCCN(CC(=O)O)C2)cc1` (stereo not given), the INHIBITION is given as 23.9%.

Regarding `CC1CCN(C(=O)c2cnc(CC3CCCN(C)C3)cn2)CC1` (stereo not given), the INHIBITION is on record as 24.4%.

Turning to `O=C(c1ccccc1)N1CCCN(C(=O)c2ncncc2Cl)CC1`, the INHIBITION is given as 74%.

As for `CCc1nn(C)c(Cl)c1CN1CCN(c2ccc(Cl)nn2)CC1`, the INHIBITION turned out to be 66.6%.

Turning to `Cc1cc(NC(C)Cc2cccs2)n2nccc2n1` (stereo not given), the INHIBITION is 42.1%.

As to `CCC[C@@H]1CN(c2ncnc3sccc23)C[C@H]1NS(C)(=O)=O`, the INHIBITION was determined as 27.2%.

On to `Cc1ccc(CN2CCCn3nnc(COCCN(C)C)c3C2)s1`, for which the INHIBITION was found to be 54.8%.

Take `CNc1nccnc1C1CN(C(=O)c2cc[nH]n2)CCO1` (stereo not given): the INHIBITION is reported as -22.5%.

As for `CNc1nc(CNC(=O)Nc2ccccc2C(F)(F)F)cs1`, the INHIBITION is given as 19.4%.

In the case of `Cn1c(=O)c2sccc2n(Cc2ccccc2)c1=O`, the INHIBITION was 36.8%.

As for `CCCNC(=O)c1cccc2ncccc12`, the INHIBITION was 26.7%.

Regarding `CN(C)CCn1c(=O)n(C)c(=O)c2ccccc21`, the INHIBITION came out at -40.3%.

Consider `CC(C)C(C(=O)N1CCN(c2nccs2)CC1)n1cncn1` (stereo not given), for which the INHIBITION was 5.03%.

Consider `COCCCNc1c(-c2ccc(C)cc2)c(=O)c1=O`, for which the INHIBITION was 35.1%.

Turning to `CN(Cc1ccco1)C(=O)Nc1ccc(=O)n(C)c1`, the INHIBITION was found to be 60.1%.

In the case of `CCN(C)c1ncnc2c1CCN(Cc1ccncc1)CC2`, the INHIBITION came to 38.3%.

Take `Cc1nn(-c2cc(Cl)cc(Cl)c2)c(C)c1CCC(=O)O`: the INHIBITION is listed as 46.1%.

Regarding `Cc1cc(NC(=O)CNC2CCCN(c3cccnn3)C2)on1` (stereo not given), the INHIBITION is listed as 21%.

With `CCCS(=O)(=O)N1CCC2(CN(c3cnn(C)c3)C(=O)CN2C)C1` (stereo not given), the INHIBITION turned out to be 21.6%.

Take `NC(=O)C1CCN(C(=O)c2ccc(OCc3cscn3)cc2)CC1`: the INHIBITION was 56.85%.

For the molecule `c1ccc(-n2ncc(CNCC3CCCN3c3cccnn3)n2)cc1` (stereo not given), the INHIBITION came out at 57.2%.

Turning to `COc1ccccc1CNC(=O)CNc1ccccc1C(C)=O`, the INHIBITION is on record as -33.4%.

Take `CN(C)Cc1cccc(-c2cccnc2C(=O)NCc2ccco2)c1`: the INHIBITION was 2.7%.

Consider `Cn1cnc2c1CCN(CCS(=O)(=O)c1ccc(Cl)cc1)C2`, for which the INHIBITION is on record as 52.3%.

Consider `CN(Cc1nc(N2CCCC2)ncc1-c1ccncc1)C(=O)C(C)(C)C`, for which the INHIBITION is 21.6%.

In the case of `CNC(=O)[C@H]1C[C@@H]2CN(S(=O)(=O)c3ccc(C)cc3)C[C@@H]2N1C`, the INHIBITION worked out at -10.3%.

Consider `O=C(Nc1ccc(Cl)cn1)c1nn(C2CCS(=O)(=O)C2)c2c1CCCC2` (stereo not given), for which the INHIBITION was 83.9%.

For the molecule `NCC1CCN(c2cnn(CCCn3cccn3)c(=O)c2)CC1`, the INHIBITION stood at 61%.

For the molecule `Cn1ccnc1C(=O)N[C@@H]1CN(CC2CCOCC2)[C@@H]2CCCO[C@@H]21`, the INHIBITION is 63.8%.

`Cc1ccc(CN2C[C@H](N3CCOCC3)[C@@H]3OCCC[C@@H]32)o1`: the INHIBITION is reported as -22.1%.

With `O=C(O)[C@]12CCCN(Cc3ccncc3)C[C@H]1CN(c1ncccn1)C2`, the INHIBITION was -20.1%.

As to `O=C(c1cccnc1)N1C[C@H]2CC[C@@H](C1)N(Cc1ccc(F)cc1Cl)C2`, the INHIBITION is on record as -30%.

As to `Cc1cccc(CN2C[C@@H]3COC[C@]3(CNC(=O)N3CCCC3)C2)n1`, the INHIBITION is reported as 21%.

As for `O=C(c1cccnc1N1CCOCC1)N1CCCC(n2cccn2)C1` (stereo not given), the INHIBITION worked out at -62.365%.

With `Cc1nc[nH]c1CN1CCN(C2CCOCC2)CC(C(N)=O)C1` (stereo not given), the INHIBITION amounted to 7.52%.

As to `Cc1ccc(C(=O)N2CCn3c(COCC4CC4)cnc3C2C)s1` (stereo not given), the INHIBITION is listed as -3.24%.

As to `CSc1nccn1-c1cccc(C(=O)NCC(F)(F)F)c1`, the INHIBITION is 18.2%.

As for `Cc1ccccc1C1(CNC(=O)NC(C)c2nncn2C)CC1` (stereo not given), the INHIBITION was determined as 40.2%.

On to `CNS(=O)(=O)c1ccc(CNC(=O)N(CC(C)C)C(C)C)cc1`, for which the INHIBITION was determined as 31.2%.

With `C1CCc2nnc(CNc3nc(C4CC4)nc4c3CCNCC4)n2CC1`, the INHIBITION came out at 3.06%.

On to `COc1ccnc(NC(=O)c2cscc2C)c1`, for which the INHIBITION was found to be -28.3%.

`CNS(=O)(=O)c1ccc(CN2CCCN(c3ccccc3)CC2)cc1`: the INHIBITION amounted to 48.2%.

As for `CCC[C@H]1CN(C(=O)c2cc(-c3cccs3)n(C)n2)C[C@@H]1N`, the INHIBITION is 29.7%.

In the case of `CN1CCO[C@@H]2CN(C(=O)c3ccc4ncccc4c3)CC[C@@H]2C1`, the INHIBITION came to 58.4%.

`c1ccc(CCCN2CC[C@H](c3nnc(-c4cccnc4)o3)C2)cc1`: the INHIBITION worked out at 13.5%.

`CC(C)CN1CC[C@@H]2[C@@H]1CCN2C(=O)N(C)C`: the INHIBITION turned out to be 3.88%.

Consider `Cc1cc(NCC2CCS(=O)(=O)C2)n2nc(C)cc2n1` (stereo not given), for which the INHIBITION came to 47%.

For the origin of these results see ChEMBL document CHEMBL4513216, “Probing the Open Global Health Chemical Diversity Library for Multistage-Active Starting Points for Next-Generation Antimalarials” (ACS Infect Dis, 2020).
